nsP2pro primary = Primary qHTS for inhibitors of NSP2Pro chikungunya virus (CHIKV); FRET peptide cleavage, nsP2pro, fluorescence 1 h; Potency, µM (titrated, usually from 24.9 µM), for the others: at the highest dose activity change, negative = inhibition, usual class: inhibitors; 31,000 tested, 1.1% active; AID 1964107, 2024; Polyprotein P1234 (Chikungunya virus (strain S27-African prototype)), Q8JUX6; further: nearly all actives have a fitted effect of over 60% in size
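FRET cleavage of 2.5 uM peptide 2 by 150 nM CHIKV protease domain at pH 8.0 (Tris, Tween 20). Compounds at 7 concentrations (up to 25 uM) preincubated 15 min. Fluorescence read after 1 h at room temperature.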
nsP2 cell sec = Secondary cell base assay for inhibitors of NSP2Pro Chikungunya virus (CHIKV) | shares compounds with nsP2pro primary | cell-based CHIKV nsP2 protease reporter assay | Potency, µM (top dose mostly 51.1 µM), for the others: at the top dose activity change, negative = inhibition, usual class: inhibitors | 450 tested, 10% active; further: nearly all actives have a fitted effect of over 70% in size
Target sequence (Q8JUX6 220-798 limits assumed): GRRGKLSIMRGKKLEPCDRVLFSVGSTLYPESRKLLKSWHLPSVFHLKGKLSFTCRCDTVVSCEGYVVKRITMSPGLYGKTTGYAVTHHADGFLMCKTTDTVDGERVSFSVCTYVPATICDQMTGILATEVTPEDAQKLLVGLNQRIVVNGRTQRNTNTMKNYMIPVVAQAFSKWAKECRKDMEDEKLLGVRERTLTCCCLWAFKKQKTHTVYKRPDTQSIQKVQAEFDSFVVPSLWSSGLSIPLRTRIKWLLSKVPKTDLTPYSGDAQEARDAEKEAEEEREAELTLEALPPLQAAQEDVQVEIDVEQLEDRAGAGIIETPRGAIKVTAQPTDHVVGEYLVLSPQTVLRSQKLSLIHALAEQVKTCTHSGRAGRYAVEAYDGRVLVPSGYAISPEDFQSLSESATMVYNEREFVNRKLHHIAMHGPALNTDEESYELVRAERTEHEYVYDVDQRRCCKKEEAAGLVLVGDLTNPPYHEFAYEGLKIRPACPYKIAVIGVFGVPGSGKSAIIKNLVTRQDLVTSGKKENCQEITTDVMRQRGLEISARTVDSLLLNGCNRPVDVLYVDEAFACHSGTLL
CHIKV NSP2 FL = Selectivity profile for inhibitors of NSP2Pro chikungunya virus (CHIKV): Full length NSP2 enzyme counterscreen (CHIKV-NSP2). shares compounds with nsP2pro primary. Full-length CHIKV NSP2 protease enzymatic counterscreen. Potency, µM (highest dose often 50.7 µM), for inactives: top-dose activity change, negative = inhibition, hits mostly inhibitors. 410 tested, 39% active; further: nearly all actives have a fitted effect of over 65% in size
Furin counter = Selectivity profile for inhibitors of NSP2Pro chikungunya virus (CHIKV): Human furin counterscreen; AID 1964102, 2024; Potency, µM (series often up to 50.6 µM), for inactives: at the highest dose activity change, negative = inhibition, most hits filed as inhibitors; Recombinant human furin enzymatic counterscreen, fluorogenic substrate; 410 tested, 6% active; shares compounds with nsP2pro primary
nsP2 NS23 pep = Selectivity profile for inhibitors of NSP2Pro chikungunya virus (CHIKV): Endogenous NS2/3 peptide Counterscreen. shares compounds with nsP2pro primary. Purified CHIKV nsP2 protease, endogenous NS2/3 peptide cleavage. Potency, µM (titrated, usually from 51 µM), for inactives: at the top dose activity change, negative = inhibition, usual class: inhibitors. 410 tested, 34% active. AID 1964103, 2024; further: nearly all actives have a fitted effect of over 55% in size
Papain counter = Selectivity profile for inhibitors of NSP2Pro chikungunya virus (CHIKV): Papain Counterscreen. shares compounds with nsP2pro primary. purified papain protease activity, enzymatic inhibition. Potency, µM (top dose mostly 51 µM), without a hit: at the top dose activity change, negative = inhibition, actives largely listed as inhibitors. 410 tested, 5% active
nsP2pro confirm = Confirmatory qHTS for inhibitors of NSP2Pro chikungunya virus (CHIKV); 410 tested, 43% active; Potency, µM (highest dose often 25.5 µM), for inactives: at the highest dose activity change, negative = inhibition, usual class: inhibitors; shares compounds with nsP2pro primary; AID 1964105, 2024; CHIKV nsP2 protease enzymatic activity, qHTS; further: nearly all actives have a fitted effect of over 75% in size
HCV NS3 4A cs = Selectivity profile for inhibitors of NSP2Pro chikungunya virus (CHIKV): NS34A-HCV Counterscreen | shares compounds with nsP2pro primary | HCV NS3/4A protease biochemical counterscreen | Potency, µM (series often up to 50.9 µM), actives largely listed as inhibitors | 410 tested, 20% active | AID 1964106, 2024; further: nearly all actives have a fitted effect of over 55% in size
Starred values were filed as active, the others as inactive; ! = not active in a repeat; [ ] = dose if it differs, or a comment. Shown is part of a subset that was picked to be rich in hits. The call rests on the fitted dose curve. On the % scale 0 is the no-effect control and ±100 the full control effect; potency means the concentration at half of the fitted maximal effect.

Results for CCOC(=O)c1cnc2ccc(OCC)cc2c1N1CCN(c2ccccc2F)CC1 ?
nsP2pro primary: -11%

How did O=C(Nc1cccs1)NC1CCN(c2ccc(C(F)(F)F)cn2)C1 (stereo not drawn) do in these assays?
nsP2pro primary: inconclusive; nsP2 cell sec: inconclusive; CHIKV NSP2 FL: inconclusive; Furin counter: -3%; nsP2 NS23 pep: inconclusive; Papain counter: -15%; nsP2pro confirm: inconclusive; HCV NS3 4A cs: inactive

How did CN1CCN(C(=O)[C@H](Cc2ccc(O[S+](=O)([O-])c3cccc4cnccc34)cc2)N[S+](=O)([O-])c2cccc3cnccc23)CC1 do in these assays?
nsP2pro primary: -3%

How did Cc1cc(C)nc(NC(=S)N2CCN(c3ccc4nncn4c3)CC2)c1 do in these assays?
nsP2pro primary: -24%

What do the screens show for `O=C(O)Cc1nn(Cc2nc3cc(C(F)(F)F)ccc3s2)c(=O)c2nccnc12`?
nsP2pro primary: -9%

How did C=C(C(=O)OC)[C@]12O[C@@](C)(CC[C@@]3(O)/C(=C\C)C(=O)O[C@]3(C)C[C@@H]1OC(=O)C(CO)CN1CCCC1C(=O)O)CC2=O (stereo partly drawn) do in these assays?
nsP2pro primary: inconclusive; nsP2 cell sec: -3%[17.6 µM]; CHIKV NSP2 FL: 2.4µM*; Furin counter: -7%[17.3 µM]; nsP2 NS23 pep: inconclusive; Papain counter: -22%[17.2 µM]; nsP2pro confirm: 2.1µM*; HCV NS3 4A cs: inconclusive

What do the screens show for `O=C(Nc1ccc(Cl)cc1)C1CCCN(C(=O)c2cccc(-c3ccco3)c2)C1` (stereo not drawn)?
nsP2pro primary: 7µM*; nsP2 cell sec: inconclusive; CHIKV NSP2 FL: -19%; Furin counter: -8%; nsP2 NS23 pep: -24%; Papain counter: -16%; nsP2pro confirm: inconclusive; HCV NS3 4A cs: inactive

How did CC1=CC(=O)C[C@H]2[C@@H]1CC[C@@H](C)[C@]21CO[C@H](c2ccoc2)C1=O do in these assays?
nsP2pro primary: inconclusive; nsP2 cell sec: 1%[33.5 µM]; CHIKV NSP2 FL: -21%[33.5 µM]; Furin counter: 6%[33.5 µM]; nsP2 NS23 pep: inactive; Papain counter: -5%[33.5 µM]; nsP2pro confirm: 10%[16.7 µM]; HCV NS3 4A cs: inactive

How did COC(=O)N(C)Cc1cccc(N2CCN(C(c3ccccc3)c3ccccc3)CC2)c1 do in these assays?
nsP2pro primary: -8%

How did Cc1nc(C2CC23CCN(S(=O)(=O)c2cccc(F)c2)CC3)no1 (stereo not drawn) do in these assays?
nsP2pro primary: -5%

Results for Fc1ccc2nc(CO[C@H]3CN(C4CCOCC4)C[C@H]3F)[nH]c2c1 ?
nsP2pro primary: -11%[39.2 µM]

How did Cc1ccc(S(=O)(=O)/C=C/C#N)cc1 do in these assays?
nsP2pro primary: 0.88µM*; nsP2 cell sec: inconclusive; CHIKV NSP2 FL: 0.92µM*; Furin counter: 5%; nsP2 NS23 pep: 4.6µM*; Papain counter: -5%; nsP2pro confirm: 0.28µM*; HCV NS3 4A cs: inactive

Results for O=C(/C=C/c1ccccc1Br)NCCc1nc2ccccc2[nH]1 ?
nsP2pro primary: 3%

From PubChem
